Screening data (PubChem BioAssay)
Only a selection was taken, and hits are over-represented in it overall.
TDP1 cell CPT: qHTS for Inhibitors of human tyrosyl-DNA phosphodiesterase 1 (TDP1): qHTS in cells in presence of CPT. chicken DT40 Tdp1-/-;hTDP1 cells + 20 nM CPT, ATP luminescence, 48 h. Potency, µM (top dose mostly 46.2 µM), without a hit: top-dose activity change, negative = growth inhibition, usual class: inhibitors. 420,000 compounds, 12% hits. AID 686979, 2013; note: potency is the fitted concentration of half-maximal effect; nearly all actives have a fitted effect of over 55% in size
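Chicken DT40 Tdp1-/- cells complemented with human TDP1, 400 cells/well, exposed to compounds plus 20 nM camptothecin for at least 48 h at 37 C; viability read as ATP content by CellTiter-Glo luminescence.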
DT40 TDP1 no CPT: qHTS for Inhibitors of human tyrosyl-DNA phosphodiesterase 1 (TDP1): qHTS in cells in absence of CPT; DT40 Tdp1-/- hTDP1 cells, no CPT, ATP luminescence, 48 h; Potency, µM (titrated, usually from 46.2 µM), for inactives: at the highest dose activity change, negative = growth inhibition, usual class: inhibitors; 420,000 compounds, 15% hits; AID 686978, 2013; note: potency is the fitted concentration of half-maximal effect; nearly all actives have a fitted effect of over 55% in size
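Growth of hTDP1-complemented DT40 Tdp1-knockout cells is measured by ATP luminescence after at least 48 hr compound exposure at 37 °C, with DMSO substituting for the 20 nM CPT used in the parallel screen.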
HT1080-NT tox: qHTS for induction of synthetic lethality in tumor cells producing 2HG: qHTS for the HT-1080-NT fibrosarcoma cell line. HT-1080-NT fibrosarcoma viability, CellTiter-Glo ATP luminescence, 48 h. Potency, µM (top dose mostly 46.1 µM), for the others: top-dose activity, negative = less viability, actives largely listed as cytotoxic. 360,000 compounds, 1.6% hits. AID 686970, 2013;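 note: NT is the 2HG producing partner of a matched IDH1 knockdown line; potency is the fitted concentration of half-maximal effect; 0% = DMSO-treated cells and -100% = media-only wells without cells; nearly all actives have a fitted effect of over 55% in size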
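HT-1080-NT; 750 cells/well; 5% FBS RPMI; 48 h compound, 37 degrees C; CellTiter-Glo luminescence; curve fitting and curve-class assignment.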
12-LOX inh: Primary qHTS assay for inhibitors of human arachidonate 12S-lipoxygenase (ALOX12): Round 2; Polyunsaturated fatty acid lipoxygenase ALOX12 (Homo sapiens), P18054; purified 12hLO, xylenol orange hydroperoxide absorbance; Potency, µM (doses to about 108 µM), for the others: at the highest dose activity change, negative = inhibition, most hits filed as inhibitors; 580,000 compounds, 1.1% hits; AID 1671190, 2021; note: potency is the fitted concentration of half-maximal effect
Target sequence (P18054 whole entry, looked up): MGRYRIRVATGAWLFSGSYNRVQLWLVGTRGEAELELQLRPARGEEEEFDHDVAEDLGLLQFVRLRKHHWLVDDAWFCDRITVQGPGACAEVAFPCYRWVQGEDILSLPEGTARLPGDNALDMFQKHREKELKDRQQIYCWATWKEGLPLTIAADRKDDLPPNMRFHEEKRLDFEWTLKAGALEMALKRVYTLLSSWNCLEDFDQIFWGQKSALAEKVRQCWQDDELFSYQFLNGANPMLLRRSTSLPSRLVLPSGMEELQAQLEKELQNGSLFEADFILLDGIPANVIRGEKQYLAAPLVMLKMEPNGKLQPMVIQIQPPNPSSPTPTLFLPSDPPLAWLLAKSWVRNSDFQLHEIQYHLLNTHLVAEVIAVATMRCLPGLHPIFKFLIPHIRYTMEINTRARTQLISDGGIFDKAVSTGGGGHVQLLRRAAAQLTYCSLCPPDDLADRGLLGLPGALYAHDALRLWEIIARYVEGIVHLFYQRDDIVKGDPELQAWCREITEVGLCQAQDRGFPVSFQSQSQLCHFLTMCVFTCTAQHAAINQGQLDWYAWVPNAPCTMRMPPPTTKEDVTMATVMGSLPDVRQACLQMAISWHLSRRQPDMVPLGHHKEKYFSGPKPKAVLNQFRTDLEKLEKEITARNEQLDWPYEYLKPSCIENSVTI
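Purified human 12hLO (150 nM final) in 25 mM Hepes, 0.01% Triton X-100, pH 7.0 was preincubated 15 min at room temperature with compound. Then 40 uM arachidonic acid was added, 30 min. Hydroperoxide was read by Fe-XO absorbance ratio 573/405 nm.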
HT1080 IDH1KD tx: qHTS for induction of synthetic lethality in tumor cells producing 2HG: qHTS for the HT-1080-IDH1KD cell line; HT-1080 IDH1 knockdown viability, ATP luminescence, 48 h; Potency, µM (series often up to 46.1 µM), inactives show top-dose activity, negative = toxicity, usual class: cytotoxic; 360,000 compounds, 2% hits; AID 686971, 2013;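 note: potency is the fitted concentration of half-maximal effect; 0% = DMSO wells and -100% = cell-free medium wells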
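Using the IDH1-knockdown HT-1080 line run in the same batch and compound series as the NT line, viability after 48 h at 37 °C was determined by CellTiter-Glo luminescence and expressed as % activity.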
IL-1B inflam inh: qHTS for Inhibitors of Inflammasome Signaling: IL-1-beta AlphaLISA Primary Screen; THP-1 LPS/ATP IL-1B secretion, AlphaLISA, 16 h; active compounds read low; activity change, % at 57.5 µM; 360,000 compounds, 4.7% hits; AID 743279, 2014; in the data active = activity change below about -50%; inconclusive = mostly about -30% to -49%
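Secreted IL-1B measured by AlphaLISA bead assay after 16 h compound exposure of THP-1 cells; compounds (final up to 57.5 uM) added 1 h before LPS (250 ng/mL) and ATP (1.25 mM) stimulation; lower signal means less secretion.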
Starred values were filed as active, the others as inactive; u = inconclusive; x = no result shown. Unless noted, calls come from the whole dose curve; as a rule, active = well fitted curve in the direction sought with a large enough effect; inconclusive = small, poorly fitted or top-dose-only effect, or another doubt; inactive = no such curve, though single readings can be large; an effect the other way counts as inactive or inconclusive. Unless noted, % is set by controls: 0 for no effect and ±100 for the full control effect.

SMILES | TDP1 cell CPT | DT40 TDP1 no CPT | HT1080-NT tox | 12-LOX inh | HT1080 IDH1KD tx | IL-1B inflam inh
COc1cc2c(c(OCC(=O)NC(C)C)c1)C(=O)O[C@@H](C)CCCC(=O)CCCCC2 | u | u | -3% | 445% | -3% | u
COc1ccccc1NC(=S)NC1CCCCCC1 | u | 18µM* | 30% | u | 2% | -3
Cc1[nH]c2ccccc2c1C1=NNC(=Nc2ccc(F)cc2)SC1 | u | u | -26% | u | -24% | -66*
Cn1c(=O)c2ccnn2c2ccc(C(=O)NCCN3CCC(N4CCCCC4)CC3)cc21 | x | x | x | 33% | x | x
CCc1ccc(N(C(=O)CCC(=O)Nc2cc(C)on2)C(C(=O)NC(C)(C)C)c2ccc(OC)cc2)cc1 (configuration not stated) | u | 21µM* | -20% | -17% | -23% | 17
COc1ccc(NCC(=O)N/N=C(\C)c2cc3ccccc3o2)cc1 | u | u | -9% | -9% | -11% | -55*
Brc1ccc(OCc2ccccc2)c(CNCc2ccncc2)c1 | 16µM* | u | u | u | u | -59*
CN(C)c1ccc(/C=C(\C#N)c2ccccn2)cc1 | -28% | 23µM* | u | u | u | -10
CCc1ccc(/C=C2/SC(=S)N(CCC(=O)Nc3ccc(C(=O)O)cc3)C2=O)cc1 | x | x | x | -25% | x | x
COc1ccccc1C(=O)NNC(=O)C(=O)NC1CCCCC1 | 21µM* | u | -17% | -4% | -14% | 13
COCCN(C(=O)COC(=O)c1ccccc1Nc1ccccc1)c1c(N)n(Cc2ccccc2)c(=O)[nH]c1=O | 21µM* | u | u | u | u | -53*
COc1ccccc1NS(=O)(=O)c1cc(NC(=O)c2cccs2)ccc1N1CCCC1 | 5.8µM* | 9.2µM* | 4% | u | 1% | 0
CC1c2cc3c(cc2CCN1C(=O)c1ccc(C(F)(F)F)cc1)OCCCO3 (configuration not stated) | u | u | -9% | 13% | -5% | -3
COc1cc(NC(=O)c2ccno2)cc(C(=O)Nc2cccc(C(F)(F)F)c2)c1 | u | 16µM* | -10% | -21% | -6% | -6
COc1ccccc1NC(=O)c1ccc2c(=O)n(-c3ccccc3F)cnc2c1 | x | x | x | 12% | x | x
Clc1ccc(-c2nnc3sc(-c4ccc(Br)o4)nn23)c(Cl)c1 | -24% | u | -5% | u | -3% | 5
CCOC(=O)[C@]12CCCC=C1N(Cc1ccccc1)C(=O)[C@H](CC(=O)NCCCOC)C2 | u | u | 19% | u | 13% | 0
COc1ccc(CCNc2nc(C)nc3c2oc2ccccc23)cc1OC | 3.7µM* | 4.1µM* | -10% | -18% | -19% | u
Fc1ccc2[nH]c3c(N4CCc5ccccc5C4)ncnc3c2c1 | 1.8µM* | 1.8µM* | 10µM* | 134% | 2.6µM* | u
CN1CCN(NC(=O)c2cc(-c3cccc(Cl)c3)nc3ccccc23)CC1 | 12µM* | 10µM* | 16µM* | -5% | u | u
O=C(NCC(c1ccco1)N1CCc2ccccc21)C(=O)Nc1ccc(F)cc1F (configuration not stated) | 4.1µM* | 3.3µM* | u | u | u | 1
COc1ccc(C(=O)N2CCCC(c3nc(-c4ccccc4)no3)CCNC(=O)CC2)c(OC)c1 (configuration not stated) | x | x | x | -6% | x | x
O=C(O)/C=C/C(=O)Nc1ccc(N2CCOCC2)cc1 | x | x | x | 32µM* | x | x
